Source: PubChem BioAssay AID1671202 (University of Kansas High Throughput Screening Laboratory, 2021)
Where “and” joins values, the source holds several entries; their conditions need not be identical. Equal entries are not always repeated. The campaign covered roughly 190,000 compounds. About 6,900 (3.6%) were called active. The full list was thinned out, with actives kept by preference. A number with no mark means an inactive call. No stated cut-off is given here; in the data, active means inhibition above about 50%; inactive means the rest.

Target: Huntingtin (Homo sapiens) (UniProt P42858)
Test: mutant huntingtin-calmodulin interaction inhibitors – biochemical, AlphaScreen, primary screen (AID 1671202);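 further: 0% = both proteins with DMSO and 100% = one protein alone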
Settings: AlphaScreen His-mHTT/GST-CaM binding, luminescence; at 15 µM, hits give high values

Huntingtin (Homo sapiens), sequence (P42858 whole entry, looked up, stated change not applied): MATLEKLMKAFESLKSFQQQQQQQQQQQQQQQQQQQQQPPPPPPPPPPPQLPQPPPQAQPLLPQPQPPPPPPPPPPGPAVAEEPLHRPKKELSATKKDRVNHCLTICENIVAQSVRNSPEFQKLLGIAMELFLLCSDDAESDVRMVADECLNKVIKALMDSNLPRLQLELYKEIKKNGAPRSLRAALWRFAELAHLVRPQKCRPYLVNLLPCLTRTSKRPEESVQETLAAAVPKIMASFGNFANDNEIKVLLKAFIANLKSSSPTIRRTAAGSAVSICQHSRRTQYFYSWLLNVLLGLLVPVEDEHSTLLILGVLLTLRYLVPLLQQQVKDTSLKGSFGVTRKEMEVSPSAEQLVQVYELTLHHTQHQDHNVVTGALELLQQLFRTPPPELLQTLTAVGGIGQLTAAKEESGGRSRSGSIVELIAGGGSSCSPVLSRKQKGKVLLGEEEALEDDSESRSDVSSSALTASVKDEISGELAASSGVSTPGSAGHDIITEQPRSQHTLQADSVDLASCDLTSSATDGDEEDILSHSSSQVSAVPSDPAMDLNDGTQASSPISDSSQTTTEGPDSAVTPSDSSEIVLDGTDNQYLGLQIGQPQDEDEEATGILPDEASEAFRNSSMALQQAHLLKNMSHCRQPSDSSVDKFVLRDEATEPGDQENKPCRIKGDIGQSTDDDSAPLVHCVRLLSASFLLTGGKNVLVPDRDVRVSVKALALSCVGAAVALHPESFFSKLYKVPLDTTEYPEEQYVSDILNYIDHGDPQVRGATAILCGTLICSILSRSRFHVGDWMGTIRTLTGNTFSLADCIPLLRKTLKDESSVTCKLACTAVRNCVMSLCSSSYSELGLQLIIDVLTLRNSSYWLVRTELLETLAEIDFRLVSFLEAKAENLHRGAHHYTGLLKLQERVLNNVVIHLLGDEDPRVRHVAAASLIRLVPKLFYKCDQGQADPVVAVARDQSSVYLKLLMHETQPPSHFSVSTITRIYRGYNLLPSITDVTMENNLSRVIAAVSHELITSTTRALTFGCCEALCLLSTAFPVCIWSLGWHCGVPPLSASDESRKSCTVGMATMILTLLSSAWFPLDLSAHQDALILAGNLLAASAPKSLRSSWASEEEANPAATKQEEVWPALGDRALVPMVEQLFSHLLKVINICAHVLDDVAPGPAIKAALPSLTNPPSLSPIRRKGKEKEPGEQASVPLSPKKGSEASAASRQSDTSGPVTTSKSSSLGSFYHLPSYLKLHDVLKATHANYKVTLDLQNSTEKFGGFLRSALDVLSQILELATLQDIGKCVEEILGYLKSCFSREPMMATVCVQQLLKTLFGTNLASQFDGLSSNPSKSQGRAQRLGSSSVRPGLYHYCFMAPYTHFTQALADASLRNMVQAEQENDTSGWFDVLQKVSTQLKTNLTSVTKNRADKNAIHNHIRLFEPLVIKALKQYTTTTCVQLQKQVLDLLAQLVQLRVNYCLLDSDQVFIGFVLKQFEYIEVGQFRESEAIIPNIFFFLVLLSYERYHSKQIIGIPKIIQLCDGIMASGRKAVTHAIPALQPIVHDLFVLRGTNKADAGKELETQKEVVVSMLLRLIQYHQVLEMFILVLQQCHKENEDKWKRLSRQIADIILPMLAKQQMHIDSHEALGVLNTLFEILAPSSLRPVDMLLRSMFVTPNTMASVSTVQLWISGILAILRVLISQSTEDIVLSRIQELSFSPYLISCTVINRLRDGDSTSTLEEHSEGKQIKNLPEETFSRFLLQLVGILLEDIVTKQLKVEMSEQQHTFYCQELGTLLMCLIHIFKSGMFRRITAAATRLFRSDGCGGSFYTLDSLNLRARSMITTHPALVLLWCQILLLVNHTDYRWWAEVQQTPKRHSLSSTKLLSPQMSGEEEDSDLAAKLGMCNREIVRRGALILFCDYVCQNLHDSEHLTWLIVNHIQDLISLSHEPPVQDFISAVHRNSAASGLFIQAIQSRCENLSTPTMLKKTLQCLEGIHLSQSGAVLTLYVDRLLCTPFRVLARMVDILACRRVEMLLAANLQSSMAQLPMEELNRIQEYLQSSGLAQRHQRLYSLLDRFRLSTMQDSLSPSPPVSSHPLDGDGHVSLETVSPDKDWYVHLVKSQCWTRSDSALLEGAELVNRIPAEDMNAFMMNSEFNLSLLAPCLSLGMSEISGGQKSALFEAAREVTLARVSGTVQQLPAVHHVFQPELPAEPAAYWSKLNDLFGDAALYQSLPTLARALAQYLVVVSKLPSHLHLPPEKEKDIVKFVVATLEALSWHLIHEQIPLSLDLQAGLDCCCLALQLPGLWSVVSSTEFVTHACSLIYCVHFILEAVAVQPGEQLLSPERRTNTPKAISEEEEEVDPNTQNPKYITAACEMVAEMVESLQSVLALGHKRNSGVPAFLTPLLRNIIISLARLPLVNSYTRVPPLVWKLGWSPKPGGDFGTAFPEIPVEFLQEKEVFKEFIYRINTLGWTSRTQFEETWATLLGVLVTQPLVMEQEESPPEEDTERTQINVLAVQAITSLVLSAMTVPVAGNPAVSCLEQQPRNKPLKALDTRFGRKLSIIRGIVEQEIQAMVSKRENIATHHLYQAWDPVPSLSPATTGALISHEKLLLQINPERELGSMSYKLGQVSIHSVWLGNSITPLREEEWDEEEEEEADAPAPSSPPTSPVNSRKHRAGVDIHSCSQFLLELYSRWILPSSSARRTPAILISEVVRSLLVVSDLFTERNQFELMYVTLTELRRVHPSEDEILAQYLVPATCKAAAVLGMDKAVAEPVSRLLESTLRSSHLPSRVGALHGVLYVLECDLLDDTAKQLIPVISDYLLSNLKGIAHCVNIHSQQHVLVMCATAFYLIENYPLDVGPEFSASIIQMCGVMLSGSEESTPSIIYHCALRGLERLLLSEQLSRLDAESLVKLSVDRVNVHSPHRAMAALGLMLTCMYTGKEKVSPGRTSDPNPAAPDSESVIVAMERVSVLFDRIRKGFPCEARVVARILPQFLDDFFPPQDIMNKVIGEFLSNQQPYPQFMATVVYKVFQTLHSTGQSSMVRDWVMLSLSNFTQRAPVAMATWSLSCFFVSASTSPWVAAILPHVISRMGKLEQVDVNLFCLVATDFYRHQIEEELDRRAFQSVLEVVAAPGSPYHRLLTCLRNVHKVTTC

Compound | inhibition
Cc1ccc2c(c1)C(c1ccc(F)cc1)N(C(=O)c1c(F)cccc1Cl)CC(=O)N2 (configuration not stated) | 22%
O=C1C[C@@H]2c3c(cccc3CN1Cc1ccccc1)C[C@@H](O)[C@H]2O | 1.6%
CCOc1cccc(CN2CCc3nc(Nc4ccc(OC)cc4)ncc3C2)c1 | -0.89%
COc1ccc(NC(=O)C2CC(=O)N(c3ccc4oc(C)nc4c3)C2)cc1 (configuration not stated) | 2.03%
O=C(Nc1ccccc1O)c1ncn[nH]1 | 8.9%
CC1CCc2nn(CC(=O)Nc3ccccc3Cl)c(=O)cc2C1 (configuration not stated) | 0.27%
CCCC(=O)N1CCc2c(c(C(=O)NCc3cccc(C)c3)nn2C)C1 | 35.7%
Cc1cc(Cl)ccc1OCC(=O)NCCc1nc2ccccc2[nH]1 | 19%
COCc1cc(C)nc2sc(C(=O)N(c3ccccc3)c3ccccc3)c(N)c12 | -19%
CCNC(=O)c1csc(-c2cccc(OC)c2)n1 | -7.8%
COc1cc(NC(=O)c2ccccc2OC)c(OC)cc1Cl | 9%
CN1CCCc2cc(C(CNC(=O)C(=O)NC3CCCCC3)N(C)C)ccc21 (configuration not stated) | 5.1%
Cc1ccc(-c2ccc(CN3C(C)C(=O)N(Cc4cn(CCC5OCCCO5)nn4)CCS3(=O)=O)cc2)cc1 (configuration not stated) | -4%
COc1ccc(C2=N/C(=C\c3cccc([N+](=O)[O-])c3)C(=O)O2)c(Br)c1 | 3%
O=C(CSc1nccc(N2CCCCC2)n1)Nc1cc(C(F)(F)F)ccc1Cl | -12.5%
COc1ccc(C2C=C(c3ccc(C)cc3)Nc3nnnn32)cc1 (configuration not stated) | -16%
COc1ccc(-c2cn3ccn(-c4ccc(F)c(Cl)c4)c(=O)c3n2)cc1OC | -2.4%
Cc1ccc(N2CCC(C(=O)NCc3ccc(F)cc3)C2=O)cc1Cl (configuration not stated) | -0.5%
O=C(CNc1ccccc1-c1nc2ccccc2[nH]c1=O)NC1CCCCCCC1 | -7%
CCOc1ccccc1C1CC(c2ccc(Cl)cc2)Nc2nc(N)nn21 (configuration not stated) | 54.2% (active)
COCC(=O)N1CCCN(c2nc3c(s2)c(C)nn3-c2ccc(C)cc2)CC1 | 45.2%
Cc1cccc(NC(=O)N2CCc3c(c(-c4nc(C5CC5)no4)nn3C)C2)c1 | 34.8%
COc1ccc(C2=NN(C(=O)CN3CCN(C)CC3)C(c3ccccc3C)C2)cc1 (configuration not stated) | 42%

Compound | inhibition
CCN=C1SC(C(=O)Nc2ccc(Cl)cc2)CC(=O)N1CC (configuration not stated) | 7%
O=c1[nH]c(CSCCO)nc2c1C1(CCCCC1)Cc1ccccc1-2 | 16.8%
Clc1ccc2[nH]c3c(c2c1)CCCC3NCCOc1ccccc1 (configuration not stated) | 100% (active)
Cc1cccc(-c2cc(C3CCN(C(=O)Cc4ccsc4)CC3)[nH]n2)c1 | 59.9% (active)
CCN1CCC2(CC1)N=C(c1ccccc1O)CC(c1ccc(C)cc1)N2 (configuration not stated) | 51.5% (active)
O=C(NC1CCCC1)C1CCNCC1 | -0.4%
N#Cc1c(-c2ccco2)cc(C2CC2)nc1SCc1ccccc1 | -5%
Cc1cccc(NC(=O)c2cc3c(CO)cnc(C)c3oc2=Nc2ccc(Cl)cc2)c1 | -1%
CSC1=N/C(=C\c2ccc3c(c2)OCO3)C(=O)S1 | -2%
O=C(c1cccnc1)N1CCCC1c1nc(-c2cccc(C(F)(F)F)c2)no1 (configuration not stated) | 27.6%
COc1cccc(CCC(=O)N2CCCN(c3ncccc3-c3nc(C4CC4)no3)CC2)c1 | -31.2%
COc1ccc(C2=NN3C(C2)c2cc(OC)ccc2OC3(C)C)cc1 (configuration not stated) | 64% (active)
COc1ccc2oc(=O)c(-c3nnc(Nc4ccc(C)cc4)s3)cc2c1 | 3%
Cc1nc(N)sc1-c1csc(Nc2cccc([N+](=O)[O-])c2)n1 | 91.9% (active)
CNC(=O)c1c(NC(=O)c2ccc(Br)s2)sc(C)c1C | -10.4%
CN(C)c1ncccc1NC(=O)c1ccc(C#N)cc1 | 4.1%
Cn1c(=O)c2c(-c3ccccc3)n(-c3cccc([N+](=O)[O-])c3)cc2n(C)c1=O | 38%
COc1ccc(NC(=O)N2CCC(Cc3ccccc3)CC2)cc1 | -3.2%
Cc1cc2c(N3CCCC(C(=O)Nc4cccc(F)c4)C3)nccc2s1 (configuration not stated) | -8.41%
O=C(NCc1ccc(F)cc1)C1CCN(c2nccn3nc(-c4ccc(F)cc4)cc23)CC1 | 4.41%
CCC(Sc1nc2n[nH]c(C)c2c(=N)n1-c1ccc(OC)cc1)C(=O)Nc1ccccc1OC (configuration not stated) | 30%
CCN1c2ccc(C)cc2C(=O)NC12CCN(C(=O)c1cccc(C)c1)CC2 | -2.5%
Cn1cc(C(NS(=O)(=O)c2ccc(Cl)cc2)C(Cl)(Cl)Cl)c2ccccc21 (configuration not stated) | 77% (active)

Compound | inhibition
CCc1cccc(NC(=O)N2CCc3c(c(-c4nc(C)no4)nn3C)C2)c1 | 53.9% (active)
COc1ccc(C2=N/C(=C/c3ccc4c(c3)OCO4)C(=O)O2)c(Br)c1 | 3%
CN1CCc2c(n(-c3ccccc3)c3ccccc23)C1=O | 56.8% (active)
CCN(CC)C(=O)CSc1nnc(NC(C)=O)s1 | -5.1%
CCc1onc(C)c1C1CCCN1Cc1cc(Br)ccc1F (configuration not stated) | -71.3%
CCC(C)NC(=O)Cn1cnc2c(oc3ccccc32)c1=O (configuration not stated) | -6.1%
O=C1C2C3C=CC(C3)C2C(=O)N1c1ccc(Nc2ccc3c(c2)CCC3)c([N+](=O)[O-])c1 (configuration not stated) | 74% (active)
Cc1n[nH]c(C)c1S(=O)(=O)N1CCC(C(=O)Nc2ccc(Br)cc2)CC1 | -8%
COCCN=C1Nc2ccccc2NC12CCCN(S(=O)(=O)c1cccc(OC)c1)C2 (configuration not stated) | 11.2%
O=C(Nc1nc2ccccc2s1)c1ccc2c(c1)OCO2 | 17.1%
CN(C)c1ccc(C2Nc3ccccc3NC3=C2C(=O)CC(c2ccc(Cl)cc2)C3)cc1 (configuration not stated) | 63% (active)
CCCCN(CC)C(=O)c1c[nH]c2ccc(S(=O)(=O)Nc3ccccc3F)cc2c1=O | 14%
Cc1ccc(C(=O)NC2CCN(c3ccccc3C(=O)N(C)C(C)C)CC2)cc1 | 6.6%
O=C(NCc1ccccc1Cl)c1cnn2c3c(cnc12)CCCCCC3 | -7%
O=C(CCc1ccccc1)N1N=C(c2cccc([N+](=O)[O-])c2)CC1(O)C(F)(F)F (configuration not stated) | 26%
COc1ccc(C(=O)NC(C)c2ccccc2)cc1OC (configuration not stated) | -4.5%
COCCCN1COc2ccc3c(=O)c(Oc4ccc(OC)cc4)coc3c2C1 | -5.5% and 3.6%
COc1ccccc1C(=O)N1CCc2nc(-c3ccc(Cl)cc3)ncc2C1 | 9.54%
COc1ccc(CCNC(=O)N2CC(c3nc(-c4ccccn4)no3)C2)cc1 | -18.5%
C[C@H]1COc2cc(N3CCSCC3)ccc2S(=O)(=O)N1 | -12%
O[C@H]1C[C@H](c2ccc(Cl)cc2)N(Cc2cccs2)C[C@@H]1n1cc(C2CC2)nn1 | 100% (active)
Cc1ccc(C)c(NC(=O)N2CCc3c(c(COCc4cccc(F)c4)nn3C)C2)c1 | 23.8%
COC(=O)c1ccc(Cl)cc1NC(=O)N1CCOc2ccccc21 | -2.93%

Compound | inhibition
O=C(Nc1ccc2c(c1)OCO2)N1CCOc2ccccc21 | 7.08%
C=CCN(CC=C)S(=O)(=O)c1ccc(C(=O)Nc2c(C(N)=O)oc3ccccc23)cc1 | 15.2%
CC(C)c1ccc(OCC(=O)Nc2ccccc2[N+](=O)[O-])cc1 | 3.8%
COc1cc(Cl)c(NC(=O)C2CCCN(C(=O)c3cc(C)cc(C)c3)C2)c(OC)c1 (configuration not stated) | 1.7%
COCCN=C1Nc2ccccc2NC12CCCN(C(=O)Nc1cccc(OC)c1)C2 (configuration not stated) | 99.8% (active)
O=C(CCS(=O)(=O)c1ccc(Br)s1)Nc1ccc(F)cc1 | -1%
Cc1ccc(-c2cc3c(N4CCC(C(=O)NCc5cccnc5)CC4)nccn3n2)cc1C | 59.9% (active)
CCCn1ncc(N2CCC(C(=O)NCCCN3CCOCC3)CC2)cc1=O | -2.54%
COC(=O)C1CN(CCc2ccccc2)CCS(=O)(=O)N1Cc1ccc(F)cc1 (configuration not stated) | 50.6% (active)
CCCCS(=O)(=O)N1CCc2c(nc3cc(-c4ccccc4Cl)[nH]n3c2=O)C1 | 21.9%
Cn1nc(-c2nc(Cc3ccccc3)no2)c2c1CCN(C(=O)c1ccccc1Cl)C2 | 6.74%
Cc1ccc(-c2ccc(CN3C(C(C)C)C(=O)N(Cc4cn(CCC5OCCO5)nn4)CCS3(=O)=O)cc2)cc1 (configuration not stated) | 14.9%
Cc1[nH]c(=O)[nH]c(=O)c1S(=O)(=O)Nc1ccccn1 | -4%
CN1CCc2cc(C(CNC(=O)C(=O)NCc3ccccc3Cl)N(C)C)ccc21 (configuration not stated) | 53.3% (active)
CCOCCCNC(=O)N1CCC2(CC1)Nc1cc(F)ccc1-n1cccc12 | 64.6% (active)
CC(C)n1cnc2cc(CNC(=O)c3ccccn3)ccc21 | 14%
COc1ccc(C(=O)N2CCN(c3ccc(Cl)cc3[N+](=O)[O-])CC2)cc1Br | 14.9%
CCOCCCNC(=O)N1CCc2cn(C)c3cccc(c23)C1 | 4.99%
COc1ccccc1Nc1cc(C)nc2ccc(Cl)cc12 | 0%
O=C(c1ccccc1F)N1CCCC(c2ccnc(-c3cccc(F)c3)n2)C1 (configuration not stated) | 1.2%
CC(=O)c1cc2c3c(c1)C1C=CCC1C(c1cccc([N+](=O)[O-])c1)N3CC1CC=CC21 (configuration not stated) | 97% (active)
O=C(NCc1cccs1)C1CCc2sc(C(=O)N3CCCCC3)cc2C1 (configuration not stated) | 3.05%
CCC(C)NC(=O)c1cc2nc(-c3ccc(Cl)cc3)cc(C(F)(F)F)n2n1 (configuration not stated) | -6%
